The text below walks through data of PubChem BioAssay.

Molecules are shown by their SMILES. Active and inactive are the calls of the source.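 How the source made its calls, unless noted: active means fluorescence slope after compound addition differing from the mean of all screened samples at 99.7% confidence, in either direction; inactive means the rest.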

Assay [1] in a line: inhibitors of TNFa-induced NFkB p65 translocation, primary screen, imaging, HUVEC, MLSMR starter and 10KST1 sets (AID 438;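 active means inhibition above 20% together with a positive visual image hit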;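 further: compound added about 3h40 before a 20 min TNFalpha stimulation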;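 on inhibition: signal is the nuclear over cytoplasmic p65 intensity ratio per well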). To be noted: HUVEC TNFa-induced p65 nuclear translocation; cell count: measured here: nuclei count (cytotoxicity indicator), at 2.08 µM; inhibition: at 2 µM, stronger effect = higher value, 0% TNFa-plus-vehicle, 100% no-TNFa wells.
Assay [2] in a line: reduction of polyQ htt aggregates in cells – imaging, exon1htt(103Q)mCFP cells, high-content imaging, primary screen (AID 483;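 active means visual image review flags a hit and inhibition of aggregation exceeds 20%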;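 further: compound exposure lasted 3 days before fixation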;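 on nuclei count: percent of the per-plate median nuclei count of sample wells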). To be noted: exon1htt(103Q)mCFP cell line, aggregate imaging, at 2 µM; inhibition of aggregation: stronger effect = higher value; nuclei count: measured here: cell count, toxicity.
Assay [3] can be described thus: endothelial E-selectin expression blockers – imaging, HUVEC, immunofluorescence, MLSMR starter and 10KST1 sets, primary screen (AID 487;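 active means visually confirmed hit in the image check and inhibition above 20%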;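 on inhibition: signal is fraction of cell area covered by stained E-selectin grains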;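 on nuclei count: 100% = median nuclei count of all wells on the same plate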). To be noted: HUVEC TNFalpha-induced E-selectin immunofluorescence imaging, at 2 µM; inhibition: stronger effect = higher value; nuclei count: measured here: cell number, toxicity.
Assay [4] concerns the target Voltage-gated potassium channel subunit beta-2 (Rattus norvegicus) (UniProt P62483). The assay is described as follows: inhibitors of rat Kvbeta2 reductase activity – biochemical, NADPH fluorescence, primary screen (AID 622;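 active means fluorescence slope higher than the sample average by over 3 SD, cut at about -0.22 in these data, passing the limit was not always enough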;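 further: slope of raw intensity against log time taken from 70 to 1610 s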). Particulars: recombinant KvBeta, 4-cyanobenzaldehyde reduction, at 10 µM, stronger effect = higher value.
For assay [5] the target is unchanged. The assay can be described thus: enhancers of rat Kvbeta2 NADPH turnover – biochemical, NADPH fluorescence, primary screen (AID 623;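 active means NADPH fluorescence slope more negative than the mean of all samples by about 3 SD, 99.7% confidence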;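 further: fluorescence intensity change per second fitted from 20 to 320 s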). Particulars: Recombinant KvBeta, NADPH fluorescence decrease slope, 10 min; at 10 µM; stronger effect = lower value.
Assay [6] addresses Alpha-2C adrenergic receptor (Homo sapiens) (UniProt P18825). The assay can be described thus: compounds altering alpha2C-coupled GIRK flux – cell-based, HEK293 alpha2C/GIRK1/2, thallium flux, primary screen (AID 624).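 Further: slope of fluorescence ratio to pre-addition baseline per second over 15 to 24 s.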 To be noted: thallium flux BTC fluorescence, at 10 µM, actives lie on both sides.
Assay [7] is described as follows: blockers of RIG-like receptor reporter activation – cell-based, Sendai virus stimulus, luciferase, 10K MLSCN set, TLR/RLR signaling modifier project, primary screen (AID 602276;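 active means inhibition at or above 50% at 10 µM; inactive means inhibition below 50%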;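 further: firefly luciferase from ISG56 promoter only with Renilla not read in this screen; 0% = Sendai virus plus DMSO and 100% = medium plus DMSO without virus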). To be noted: HEK293 RL24 IRF3 luciferase reporter, at 10 µM, stronger effect = higher value. For orientation: A reporter such as luciferase makes a cellular process visible.
Assay [8] can be described thus: TLR3 IRF3 reporter activation blockers – cell-based, poly I:C stimulus, luciferase, 10K MLSCN set, primary screen (AID 602277;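 active means inhibition of the reporter signal at or above 50%; inactive means inhibition below 50%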). Particulars: HEK293-TLR3 RL24 IRF3 luciferase reporter, at 10 µM, stronger effect = higher value.

Voltage-gated potassium channel subunit beta-2 (Rattus norvegicus), sequence (P62483 whole entry, looked up): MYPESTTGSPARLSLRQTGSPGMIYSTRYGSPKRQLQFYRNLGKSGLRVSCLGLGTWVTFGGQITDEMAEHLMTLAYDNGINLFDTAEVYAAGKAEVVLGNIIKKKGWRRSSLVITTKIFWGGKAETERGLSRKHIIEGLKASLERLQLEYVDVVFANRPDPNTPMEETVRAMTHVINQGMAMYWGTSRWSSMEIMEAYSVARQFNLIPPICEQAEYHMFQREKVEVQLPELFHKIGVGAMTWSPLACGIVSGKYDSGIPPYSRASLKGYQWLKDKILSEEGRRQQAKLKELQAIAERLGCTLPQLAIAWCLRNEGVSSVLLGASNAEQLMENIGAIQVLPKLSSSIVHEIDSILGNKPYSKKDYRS
Alpha-2C adrenergic receptor (Homo sapiens), sequence (P18825 whole entry, looked up): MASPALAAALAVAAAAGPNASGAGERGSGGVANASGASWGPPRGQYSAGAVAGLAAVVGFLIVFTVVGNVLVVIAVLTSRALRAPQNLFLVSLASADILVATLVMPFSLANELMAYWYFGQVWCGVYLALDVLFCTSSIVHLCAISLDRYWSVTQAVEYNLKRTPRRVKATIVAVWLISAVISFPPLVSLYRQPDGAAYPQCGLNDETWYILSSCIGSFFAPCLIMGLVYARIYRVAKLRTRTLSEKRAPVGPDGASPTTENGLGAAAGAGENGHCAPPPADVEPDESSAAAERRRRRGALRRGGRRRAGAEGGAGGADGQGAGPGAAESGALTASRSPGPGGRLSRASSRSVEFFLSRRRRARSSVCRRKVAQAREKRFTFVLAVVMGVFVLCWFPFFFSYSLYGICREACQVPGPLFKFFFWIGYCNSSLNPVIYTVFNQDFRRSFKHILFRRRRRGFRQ

A word on the inhibition: it is the relative decrease from the control value, in per cent. In the case of `O=C(CCOc1ccccc1)NCc1ccccc1`, in assay [1], the cell count was 729. For the same compound, the inhibition was -17.6% (inactive) in assay [1], 12.7% (inactive) in assay [3], 11.5% (inactive) in assay [7] and 12.3% (inactive) in assay [8]. In addition, the inhibition of aggregation in assay [2] is -3.7% (inactive). The nuclei count amounted to 97.3% in assay [2] and 114% in assay [3]. Further, the fluorescence slope in assay [4] was -0.559 (inactive). For the same compound, the NADPH fluorescence slope in assay [5] was 7.4e-05 (inactive). The slope in assay [6] is 0.00548 (inactive).

As to `COc1ccc(NC(=O)CSc2nnc(Cc3cccn3C)n2-c2ccc(F)cc2)cc1`, the cell count in assay [1] is 576. The inhibition in assay [1] is 1.1% (inactive); in assay [3] it was -72.7% (inactive); in assay [7] it was 15% (inactive); in assay [8], 18.7% (inactive). Moreover, the inhibition of aggregation in assay [2] was -14.5% (inactive). The nuclei count in assay [2] was determined as 23.2%; in assay [3], 112%. Besides, in assay [4], the fluorescence slope was -0.577 (inactive). Besides, in assay [5], the NADPH fluorescence slope was 1.2e-05 (inactive). Moreover, the slope in assay [6] is 0.00735 (inactive).

Turning to `Cc1nnc(SCC(=O)Nc2nccs2)s1`, the cell count in assay [1] is 501. In addition, the inhibition in assay [1] is -10.8% (inactive); in assay [3] it was -0.9% (inactive); in assay [7], -7.71% (inactive); in assay [8] it was -7.69% (inactive). Besides, the inhibition of aggregation in assay [2] is 12.1% (inactive). In addition, the nuclei count was determined as 116% in assay [2] and 115% in assay [3]. In assay [4], the fluorescence slope was -0.413 (inactive). The NADPH fluorescence slope in assay [5] is -7.7e-05 (inactive). The slope in assay [6] was 0.00513 (inactive).

As for `Cc1nc(CCNC(=O)c2ccccc2)cs1`, the cell count in assay [1] worked out at 347. For the same compound, the inhibition in assay [1] was -6% (inactive); in assay [3], -51.1% (inactive); in assay [7], 9.26% (inactive); in assay [8] it was -2.39% (inactive). The inhibition of aggregation in assay [2] is 4.7% (inactive). For the same compound, the nuclei count came out at 102% in assay [2] and 127% in assay [3]. Further, the fluorescence slope in assay [4] was -0.486 (inactive). The NADPH fluorescence slope in assay [5] is 9.5e-06 (inactive). Further, the slope in assay [6] is 0.00492 (inactive).

Consider `CC(C)OC(=O)CCCCCN1C(=O)CSC1=S`, for which the cell count in assay [1] is 448. Moreover, the inhibition was -9.2% (inactive) in assay [1], -93.7% (inactive) in assay [3], 1.67% (inactive) in assay [7] and -4.31% (inactive) in assay [8]. Further, the inhibition of aggregation in assay [2] was -5.3% (inactive). Further, the nuclei count worked out at 80.5% in assay [2] and 114% in assay [3]. In addition, the fluorescence slope in assay [4] is -0.539 (inactive). Besides, in assay [5], the NADPH fluorescence slope is -1.3e-05 (inactive). In assay [6], the slope was 0.00459 (inactive).

`COc1ccc(NC(=O)CN(c2ccc(C)cc2)S(C)(=O)=O)c(OC)c1`: the cell count in assay [1] was 498. Moreover, the inhibition in assay [1] was 10.1% (inactive); in assay [3], -180% (inactive); in assay [7], 4.75% (inactive); in assay [8], 25.6% (inactive). Also, in assay [2], the inhibition of aggregation was -0.7% (inactive). Besides, the nuclei count in assay [2] is 92.5%; in assay [3] it was 139%. Further, the fluorescence slope in assay [4] is -0.392 (inactive). Also, the NADPH fluorescence slope in assay [5] is -6e-05 (inactive). Further, the slope in assay [6] was 0.0037 (inactive).

As for `O=S(=O)(c1cccs1)N1CCN(C/C=C/c2ccccc2)CC1`, in assay [1], the cell count came out at 359. In addition, the inhibition is 2.4% (inactive) in assay [1], 62.2% (inactive) in assay [3], 10.2% (inactive) in assay [7] and 9.74% (inactive) in assay [8]. Moreover, the inhibition of aggregation in assay [2] was -19.8% (inactive). The results for the nuclei count in assay [2] and in assay [3] were 108% and 94.8%, respectively. Moreover, the fluorescence slope in assay [4] was -0.492 (inactive). Also, in assay [5], the NADPH fluorescence slope was -4.5e-05 (inactive). Besides, in assay [6], the slope is 0.00442 (inactive).

Turning to `CCn1c(SCC(=O)NC)nnc1C(C)C`, the cell count in assay [1] worked out at 718. Further, the inhibition in assay [1] was -11.9% (inactive); in assay [3], -17.9% (inactive); in assay [7] it was 12.7% (inactive); in assay [8], 0.106% (inactive). In assay [2], the inhibition of aggregation was -4.5% (inactive). Also, the nuclei count in assay [2] worked out at 99.7%; in assay [3] it was 104%. Moreover, the fluorescence slope in assay [4] is -0.307 (inactive). The NADPH fluorescence slope in assay [5] is -5.6e-05 (inactive). Besides, the slope in assay [6] is 0.0053 (inactive).

In the case of `Cc1cc(C)n(-c2cc(N3CCOCC3)ncn2)n1`, in assay [1], the cell count worked out at 690. The inhibition in assay [1] is -9.8% (inactive); in assay [3] it was -69.3% (inactive); in assay [7], 2.82% (inactive); in assay [8], 0.822% (inactive). The inhibition of aggregation in assay [2] is 3% (inactive). Also, the values for the nuclei count in assay [2] and in assay [3] were 89.8% and 125%, respectively. Moreover, the fluorescence slope in assay [4] was -0.436 (inactive). The NADPH fluorescence slope in assay [5] was -3.4e-06 (inactive). Also, the slope in assay [6] is 0.00484 (inactive).

As to `Cc1ccccc1-n1c(=O)cc(N2CCN(C(=O)c3ccco3)CC2)[nH]c1=O`, the cell count in assay [1] was determined as 543. Also, the inhibition was 12.5% (inactive) in assay [1], -8.4% (inactive) in assay [3], 13.5% (inactive) in assay [7] and 12.4% (inactive) in assay [8]. Further, the inhibition of aggregation in assay [2] was 6.9% (inactive). The nuclei count was determined as 116% in assay [2] and 99.7% in assay [3]. For the same compound, in assay [4], the fluorescence slope is -0.598 (inactive). For the same compound, the NADPH fluorescence slope in assay [5] is 1.7e-05 (inactive). In assay [6], the slope is 0.00562 (inactive).

Regarding `O=C(NC1CC1)C1CCN(c2ccc(S(=O)(=O)N3CCOCC3)cc2)CC1`, the cell count in assay [1] was 735. Moreover, the inhibition in assay [1] was -4.1% (inactive); in assay [3], -14.8% (inactive); in assay [7], -7.23% (inactive); in assay [8], 20.7% (inactive). Also, in assay [2], the inhibition of aggregation was -4.3% (inactive). For the same compound, the nuclei count in assay [2] was 110%; in assay [3], 101%. For the same compound, in assay [4], the fluorescence slope was -0.476 (inactive). In addition, the NADPH fluorescence slope in assay [5] was -5e-06 (inactive). In assay [6], the slope was 0.00268 (inactive).

In the case of `Cc1[nH]nc2c1C(c1ccc(F)cc1)C1=C(CC(C)(C)CC1=O)N2` (centres undefined), the cell count in assay [1] turned out to be 561. Further, the inhibition in assay [1] was -30.6% (inactive); in assay [3], -52.8% (inactive); in assay [7], 10.5% (inactive); in assay [8], 32.3% (inactive). Besides, in assay [2], the inhibition of aggregation was 4.4% (inactive). Also, the nuclei count in assay [2] was found to be 98.7%; in assay [3], 102%. Also, the fluorescence slope in assay [4] is -0.451 (inactive). Besides, in assay [5], the NADPH fluorescence slope is -8.1e-06 (inactive). In addition, the slope in assay [6] is 0.00591 (inactive).

Take `CC(C)=CCCC(C)CN(C)CCc1ccccn1` (centres undefined): in assay [1], the cell count came out at 281. Also, the inhibition in assay [1] is -2.1% (inactive); in assay [3] it was -75.4% (inactive); in assay [7], -1.84% (inactive); in assay [8] it was 20.8% (inactive). Besides, in assay [2], the inhibition of aggregation was 27.8% (inactive). Also, the nuclei count worked out at 92.8% in assay [2] and 108% in assay [3]. Further, the fluorescence slope in assay [4] is -0.448 (inactive). Also, the NADPH fluorescence slope in assay [5] is -0.000147 (inactive). Besides, the slope in assay [6] is 0.00676 (inactive).

For `COCCN(Cc1cc2cc3c(cc2n2nnnc12)OCO3)C(=O)c1ccccc1F`, the cell count in assay [1] is 271. The inhibition in assay [1] is 10.7% (inactive); in assay [3], -63.4% (inactive); in assay [7], 3.47% (inactive); in assay [8], 5.93% (inactive). For the same compound, in assay [2], the inhibition of aggregation was -8.2% (inactive). Further, the figures for the nuclei count in assay [2] and in assay [3] were 96.5% and 105%, respectively. In assay [4], the fluorescence slope was -0.352 (inactive). Also, in assay [5], the NADPH fluorescence slope is -3.2e-05 (inactive). For the same compound, the slope in assay [6] was 0.00537 (inactive).
